Broadly, the inhibition is the change of the read-out against control, counted positive when it falls.

The whole screen tested about 370,000 compounds, of which about 2,300 (0.62%) were called active.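 How the source made its calls: active means inhibition above a per-campaign cutoff equal to the mean of compounds falling between control-based bounds plus 3 SD (cut at about 20% in these data); inactive means the rest.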 Many of the other results were omitted from the sample, so actives are more common in it than they were.

Disintegrin and metalloproteinase domain-containing protein 10 (Homo sapiens), sequence (O14672 214-748 limits assumed): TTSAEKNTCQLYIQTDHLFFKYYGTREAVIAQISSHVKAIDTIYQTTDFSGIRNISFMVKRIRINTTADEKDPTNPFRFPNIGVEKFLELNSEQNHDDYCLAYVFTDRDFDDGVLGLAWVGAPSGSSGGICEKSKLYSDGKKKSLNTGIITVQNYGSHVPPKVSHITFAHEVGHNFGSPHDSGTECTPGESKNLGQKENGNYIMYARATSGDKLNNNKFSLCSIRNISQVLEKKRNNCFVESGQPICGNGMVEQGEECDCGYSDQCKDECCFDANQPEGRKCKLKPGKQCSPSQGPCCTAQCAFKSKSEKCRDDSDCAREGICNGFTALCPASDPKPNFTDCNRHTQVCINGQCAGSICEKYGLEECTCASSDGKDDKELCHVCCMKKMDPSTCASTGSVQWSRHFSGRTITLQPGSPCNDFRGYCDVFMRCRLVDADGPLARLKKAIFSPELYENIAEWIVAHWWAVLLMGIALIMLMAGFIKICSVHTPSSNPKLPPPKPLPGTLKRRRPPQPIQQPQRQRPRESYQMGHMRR

This assay has as its target Disintegrin and metalloproteinase domain-containing protein 10 (Homo sapiens) (UniProt O14672). Nature of the assay: human ADAM10 inhibitors, primary screen, biochemical, QFRET, HTS (AID 720582).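 Further: 0% = DMSO wells while the 100% control is not disclosed.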 The following applies: recombinant ADAM10, EDANS/DABCYL FRET peptide cleavage, 3 h; at 7 µM; active compounds read high.
With `CCOC(=O)[C@]12CCCC=C1N(Cc1ccc(OC)cc1)C(=O)[C@@H]2CC(=O)N1CCOCC1`, the inhibition was 0.19% (inactive).

For the molecule `COc1ccc(Cl)cc1NC(=O)CN(C)C(=O)c1ccc2n[nH]nc2c1`, the inhibition was -4.74% (inactive).

On to `Cc1ccc(C(=O)C2CCN(CC(=O)NCCC(C)C)CC2)cc1`, for which the inhibition is -6.22% (inactive). `COc1ccc(-n2c(SCC(=O)Nc3ccc4cn[nH]c4c3)nnc2-c2cccnc2)cc1`: the inhibition was 3.52% (inactive).

Regarding `NS(=O)(=O)c1ccc(NC(=S)NC(=O)c2cccnc2)cc1`, the inhibition was -8.74% (inactive).

In the case of `Cc1ccccc1NC(=O)C1CCN(c2ncccn2)CC1`, the inhibition is -49.2% (inactive). In the case of `CC1CCN(c2ccc(C(=O)O)cc2NS(=O)(=O)c2ccc(Br)s2)CC1` it was -0.83% (inactive). With `C[C@@]12C(=O)N(c3cccc(Br)c3)C(=O)N1[C@H](c1ccc(Cl)cc1)[C@@H]1C(=O)N(C3CCCCC3)C(=O)[C@@H]12`, the inhibition is 31.7% (active). Turning to `N/C(Cc1ccc([N+](=O)[O-])cc1)=N\OC(=O)COc1ccc2ccccc2c1`, the inhibition is 29.3% (active). Turning to `CC(=O)Nc1ccc(OC[C@@H](O)CN2CCC(C(O)(c3ccccc3)c3ccccc3)CC2)cc1`, the inhibition is 4.68% (inactive). In the case of `COc1ccc([C@H]2CC(=O)C=C(c3ccc(CO)cc3)C2)cc1` it was -0.95% (inactive); in that of `Cn1c(CNc2nc(-c3ccccc3)cs2)nnc1SCC(=O)c1ccccc1`, 35% (active).

With `COc1ccc(CN2C(=O)N3Cc4cc(OC)ccc4C3CS2(=O)=O)cc1` (configuration not stated), the inhibition is 2.06% (inactive). As for `CC1CCCC(C)N1C(=O)CN1CCN(c2nc(-c3ccc(F)cc3)cs2)CC1` (configuration not stated), the inhibition is 1.47% (inactive).

For `COc1cccc(NC(=O)C/C(C)=N/NC(=O)C2CCCCC2)c1`, the inhibition is 15.3% (inactive). As to `O=C(CSc1nc2ccccc2n1Cc1ccccc1)NNC(=S)Nc1ccccc1`, the inhibition is 12.5% (inactive). In the case of `CCOc1ccc(NC(=O)COc2ccc(S(=O)(=O)N3CCCC3)cc2)cc1`, the inhibition is 4.99% (inactive). In the case of `Cc1ccc(OCc2nnc(SC/C=C/c3ccccc3)n2Cc2ccco2)cc1` it was 21.3% (active); in that of `COC(=O)c1ccccc1Sc1c(/C=N/OCc2ccc(Cl)cc2)c(C(F)(F)F)nn1C`, -2.32% (inactive); in that of `O=C(NNC(=O)c1cccc(S(=O)(=O)Nc2ccc(Cl)cc2)c1)c1ccc(=O)[nH]c1`, 2.04% (inactive). In the case of `O=C(C1CCN(S(=O)(=O)c2ccccc2)CC1)N1CCN(C2CCCCC2)CC1`, the inhibition was -10.1% (inactive).

As for `N#Cc1cccc(NC(=O)C2CCCN(C(=O)c3ccc(Cl)cc3)C2)c1` (configuration not stated), the inhibition is -3.16% (inactive).

On to `FC(F)(F)c1cccc(Cn2ccc3ccc(-c4ccc5ccn(Cc6ccccc6)c5c4)cc32)c1`, for which the inhibition was -38.5% (inactive). `CCC(C(=O)OCC(=O)Nc1ccccc1-c1ccccc1)c1ccccc1` (configuration not stated): the inhibition is 20.3% (active). On to `COc1ccc(CCNC(=O)CSc2nc3c([nH]2)c(=O)n(C)c(=O)n3C)cc1`, for which the inhibition was -8.76% (inactive).

On to `FC(F)(F)c1cccc(NC(=S)OC2CCC23CCC(c2ccccc2)CC3)c1` (configuration not stated), for which the inhibition is 10.3% (inactive). Turning to `O=C(COC(=O)Cc1c[nH]c2ccccc12)NCCc1ccccc1`, the inhibition was 7.22% (inactive). For `COC(=O)C1=C(C)N(C)C(C)=C(C(=O)OC)C1c1cccc(Br)c1`, the inhibition was 1.25% (inactive). In the case of `COc1ccc([C@@H]2[C@@H]3C(=O)N(C(C)(C)C)C(=O)[C@@H]3[C@]3(Cc4ccccc4)C(=O)N(c4cccc(Br)c4)C(=O)N23)cc1` it was 33.4% (active); in that of `C[C@@H]1NC(=O)[C@@]2(C)[C@@H](c3ccccc3)[C@H]3COc4ccccc4[C@@H]3N2C1=O`, -7.53% (inactive). As for `Oc1oc(-c2ccccc2Br)nc1/C=N/c1ccccn1`, the inhibition is -33.4% (inactive).

For the molecule `Cc1cc(=O)[nH]c(SCC(=O)Nc2ccc(Cl)cc2C)n1`, the inhibition is -0.31% (inactive). In the case of `Cc1ccc(Cn2cc(CN3[C@@H](C)COc4cc(Br)ccc4S3(=O)=O)nn2)cc1` it was -3.91% (inactive); in that of `COc1cc(NC(=O)COC(=O)c2cnc(C)cn2)c(C)cc1[N+](=O)[O-]`, 2.74% (inactive). In the case of `COc1ccc(C(=O)NNC(=S)NC(=O)c2ccccc2)cc1` it was 24% (active); in that of `COC(=O)C1CN(Cc2ccc(F)cc2)CCS(=O)(=O)N1Cc1ccc(Cl)cc1` (configuration not stated), -0.23% (inactive). Turning to `Cc1cc(Nc2ccccc2)n(C(=O)c2ccc(N)cc2)n1`, the inhibition was 21.3% (active).

In the case of `O=S(=O)(c1ccccc1)c1nc(-c2ccccc2F)oc1NCc1cccnc1`, the inhibition is 12.6% (inactive).

As for `N#Cc1nc(COc2ccc(Cl)cc2)oc1N1CCCC1`, the inhibition was 1.11% (inactive). Consider `CC1Cc2ccccc2N1C(=O)CSc1nc2ccccc2o1` (configuration not stated), for which the inhibition is 3.31% (inactive). As to `O=C(C[C@H]1C(=O)N(c2ccc(F)c(F)c2)C[C@@H]1Cc1ccccc1)Nc1ccccc1`, the inhibition is 23.2% (active). In the case of `COCC(=O)N[C@@H]1C[C@@H]2O[C@@H](CO)CC[C@@H]2O[C@@H]1CCc1ccc(-c2ccccc2)cc1`, the inhibition was 4.87% (inactive). Turning to `COC(=O)c1cccc(Cn2ccc3ccc(-c4ccc5ccn(C(=O)c6ccccc6C)c5c4)cc32)c1`, the inhibition was -41.7% (inactive). Take `Cc1cccc(C(=O)Nc2c(-c3ccc(F)cc3)nc3ncccn23)c1`: the inhibition was -329% (inactive). Take `C=CCC[C@H](Cc1ccc(F)cc1)C(=O)OC[C@@H](Cc1c[nH]c2ccccc12)NC(=O)[C@H](CC=C)CC(=O)N[C@H](CO)Cc1ccccc1`: the inhibition was 0.78% (inactive).

For `CCCSc1nc(NCc2ccco2)c2c3c(sc2n1)COC(C)(CC)C3` (configuration not stated), the inhibition was -57.9% (inactive). `COc1cccc(CC2(CO)CCCN(Cc3ccc(OC(F)F)cc3)C2)c1` (configuration not stated): the inhibition was 19.9% (active). In the case of `COC(=O)[C@]12C[C@H](CC(=O)NCc3ccccc3)C(=O)N(CCC3=CCCCC3)C1=C[C@H](C(C)C)O[C@@H]2C1CC1`, the inhibition was 15.1% (inactive).

`CC(C)C(C#CC1CC1)N(Cc1ccc2c(c1)OCO2)C(N)=NC(=O)/C=C/c1cccc(C(F)(F)F)c1` (configuration not stated): the inhibition was -4.29% (inactive). Consider `O=C(CC(O)(C(F)(F)F)C(F)(F)F)Nc1ccc(Cl)c(Cl)c1`, for which the inhibition was 23.7% (active). In the case of `COc1ccccc1C(=O)CSc1nnc(-c2ccccn2)n1-c1ccccc1`, the inhibition is -1.9% (inactive).

As for `CCOC(=O)c1cccc(NC(=O)CN(C)S(=O)(=O)c2ccc(-c3cocn3)s2)c1`, the inhibition is 8.22% (inactive).

Turning to `O=C(CCNC(=O)c1ccc([N+](=O)[O-])cc1)Nc1ccccc1N1CCOCC1`, the inhibition was 1.54% (inactive).

`C=C(C)C1CC23C(=O)C4(C(=O)c5ccccc5)C[C@@]5(C)CCC(CC2C1(C)C)(C4=O)C35OC` (some centres not stated): the inhibition was -9.26% (inactive). For `CC(C)(C)c1ccc(CSc2nnc(-c3cccs3)o2)cc1`, the inhibition is -4.29% (inactive). In the case of `Cc1ccc(S(=O)(=O)N(C)CC(=O)NCCc2c[nH]c3ccccc23)cc1` it was -6.6% (inactive); in that of `O=C(NN1C(=O)C2C3C=CC(C4CC34)C2C1=O)c1ccc(Cl)cc1` (configuration not stated), -2.31% (inactive); in that of `Cc1ccc(CN2CCCCC(NC(=O)C3CCCCC3)C2=O)cc1` (configuration not stated), -0.65% (inactive). As for `O=C(CCCCCN1C(=O)C2C3C=CC(C3)C2C1=O)Nc1ccccc1` (configuration not stated), the inhibition is 1.21% (inactive). In the case of `COc1ccc(C(CCN(Cc2ccc(OC)c(OC)c2)C(=O)CCl)c2ccccc2)cc1` (configuration not stated) it was 28% (active). Take `O=C1[C@H]2[C@@H](c3ccc(F)cc3)N3C(=O)N(c4ccc(C(F)(F)F)cc4)C(=O)[C@@]3(Cc3ccccc3)[C@H]2C(=O)N1C1CCCCC1`: the inhibition was 22.2% (active).

On to `COc1cc(C2CC(=O)N3CN(Cc4ccccc4)CSC3=C2C#N)ccc1OCc1ccccc1` (configuration not stated), for which the inhibition is 27.5% (active). In the case of `Cc1ccc(S(=O)(=O)N2C[C@]3(O)C[C@@H]4C(=O)N(c5ccccc5)C(=O)[C@@H]4C[C@]3(OC(=O)NC3CC3)C2)cc1` it was -2.91% (inactive).

`Cc1cc(C(=O)NN=C/C=C/c2ccco2)n[nH]1`: the inhibition is -13.7% (inactive). Turning to `COC(=O)[C@]12C[C@H](CC(=O)NCc3ccccc3)C(=O)N(CCc3ccc(OC)c(OC)c3)C1=C[C@H](C(C)(C)C)O[C@@H]2C`, the inhibition was 10.1% (inactive).

On to `CN(C)CC(=O)N[C@@H]1C[C@@H]2O[C@H](CO)CC[C@@H]2O[C@@H]1CCc1ccc(C#Cc2ccccc2)cc1`, for which the inhibition is 7.99% (inactive). For `N[C@@H](Cc1ccccc1)C(=O)N1CCC[C@@H]1C(=O)N1CCC2CCN(S(=O)(=O)c3ccccc3)CC21` (some centres not stated), the inhibition was -2.11% (inactive). For the molecule `COc1cccc(CNC(C)C(=O)Nc2ccc(S(=O)(=O)N3CCCC3)cc2)c1` (configuration not stated), the inhibition is -0.95% (inactive). In the case of `Cc1ccc(C)c(NC(=O)NNC(=O)c2ccc3ccccc3c2O)c1`, the inhibition is -78.3% (inactive). Take `CCN1C(=O)[C@H]2[C@@H](c3ccc(C(F)(F)F)cc3)N[C@]3(CCCN(Cc4ccc(Br)cc4)C3=O)[C@H]2C1=O`: the inhibition is 2.63% (inactive). As for `O=C(CN(CC1CCCO1)C(=O)CNS(=O)(=O)c1ccc(Cl)cc1)NCc1ccccc1` (configuration not stated), the inhibition was 3.32% (inactive). On to `N#Cc1nc(COc2ccc(-c3ccccc3)cc2)oc1NCc1cccnc1`, for which the inhibition is 23.1% (active). For `O=C(NCCCc1ccccc1)[C@H](Cc1ccccc1)NC1(C(=O)NCCc2c[nH]c3ccccc23)CCC1`, the inhibition was 10.8% (inactive).

Regarding `Oc1ccc(/C=C/c2c(F)cccc2F)c2cccnc12`, the inhibition is 5.02% (inactive).

On to `c1ccc(C2CNCc3c2ccc2ccccc32)cc1` (configuration not stated), for which the inhibition is -2.76% (inactive). Consider `Cc1ccc(OCC(=O)Nc2ccc(C(=O)O)cc2NC(=O)COc2ccc(C)c(C)c2)cc1C`, for which the inhibition was -2.89% (inactive). In the case of `COc1ccc([C@H]2CC(=O)C=C(c3ccc(OC(F)(F)F)cc3)C2)cc1OC` it was 21% (active); in that of `C[C@H](C(=O)N(C)c1ccccc1)[C@@H](O)c1ccc2ccccc2c1`, -0.77% (inactive).

Regarding `CCCCNC(=O)C[C@H]1C[C@@]2(C(=O)OC)C(=C[C@H](COCc3ccccc3)O[C@@H]2C)N(Cc2ccc(Cl)cc2Cl)C1=O`, the inhibition was 9.41% (inactive). In the case of `C=CCC[C@@H](Cc1ccc(F)cc1)C(=O)OC[C@H](Cc1c[nH]c2ccccc12)NC(=O)[C@@H](CC=C)CC(=O)N(CCO)Cc1ccccc1` it was 41.8% (active); in that of `CC(CCN1CCC(C(O)(c2ccccc2)c2ccccc2)CC1)Oc1ccc([N+](=O)[O-])cc1Cl` (configuration not stated), 14.3% (inactive); in that of `CCN(CC)c1ccc(/C=N/NC(=O)CNC(=O)c2cccs2)cc1`, -246% (inactive). On to `COc1ccc(C(=O)NNc2cc(C)nc(NNC(=O)c3ccc(OC)cc3)n2)cc1`, for which the inhibition was -1.03% (inactive). Regarding `O=C(Cc1ccc(Cl)c(Cl)c1)Nc1ccc(SC(F)F)cc1`, the inhibition is 24.6% (active). For the molecule `O=C(CCNS(=O)(=O)c1ccccc1C(F)(F)F)NCc1ccc2c(c1)OCO2`, the inhibition is 4.73% (inactive).

Regarding `O=S1(=O)c2c(NCc3ccco3)cccc2Oc2ccccc2CN1Cc1cn(Cc2cccc(C(F)(F)F)c2)nn1`, the inhibition was -9.48% (inactive). For the molecule `Cc1[nH]c2ccccc2c1C(=O)CN1CC(C)CC(C)C1` (configuration not stated), the inhibition was -6.1% (inactive).

Source of the values: PubChem BioAssay AID720582 (The Scripps Research Institute Molecular Screening Center, 2013).
